Records with an inconclusive call do not appear. The source made the active and inactive calls. Unless noted, calls follow the shape of the dose curve; as a rule, active = well fitted inhibition curve with a large enough effect; inconclusive = small, poorly fitted or top-dose-only effect; inactive = flat fitted curve, though single readings scatter.
How the values were obtained:
[1] = AP1 Signaling Pathway (AID 357; active = well fitted curve in either direction with a large enough effect, not every such curve was filed as active;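 also: ME-180 reporter cells stimulated with EGF at its EC50 level; % is scaled to controls: 0 for no effect and ±100 for the full control effect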)
How it was run: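 A ratiometric CCF4 readout (405 nm excitation; 460 and 530 nm emission) quantified AP-1-driven beta-lactamase in ME-180 cells after 5 h with compound and EC50 EGF; AC50 values were derived for activators and inhibitors.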

[2] = target: Cytochrome P450 1A2 (Homo sapiens) (UniProt P05177); test: p450-cyp1a2 (AID 410; calls by dose curve; also: potency is read from the fitted curve at half-maximal effect;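 as to activity change, negative = inhibition: -100% = full effect of reference inhibitor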)
How it was run: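 Human CYP1A2 (20nM) demethylated Luciferin-ME at its Km (100uM) in 100mM KPO4. After 10 min compound preincubation, NADPH regeneration ran the reaction 60 min at room temperature. Luciferin was read by luminescence, normalized to 57 uM furafylline.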

[3] = Stat Signaling Pathway (AID 446; active = well fitted curve in either direction with a large enough effect, not every such curve was filed as active;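 also: ME-180 cervical cancer cells given 40 pM IL-6 alongside compound; SIE-controlled beta-lactamase reporter measured as 460/530 nm FRET emission ratio; % is scaled to controls: 0 for no effect and ±100 for the full control effect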)
How it was run: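 Reporter line: ME-180 cervical carcinoma, SIE-beta-lactamase. Treatment: compound with 40 pM IL-6, 5 hrs, 37 C, in low-serum OPTI-MEM with 10 mM HEPES pH 7.3. Detection: 460/530 nm fluorescence.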

[4] = target: Glucocorticoid receptor (Homo sapiens) (UniProt P04150); test: GR-GFP Redistribution (AID 450;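 active = compounds whose dose series gives a full or clear partial fitted curve of increased nuclear translocation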; also: potency is read from the fitted curve at half-maximal effect); settings: U2OS GR-GFP nuclear translocation, laser cytometry, 2 h
[5] = target: Glucocorticoid receptor (Homo sapiens) (UniProt P04150); test: GR-EFC Redistribution (AID 451; calls by dose curve; also: potency is read from the fitted curve at half-maximal effect); settings: CHO-K1 GR-EFC translocation, beta-gal luminescence, 2 h
How it was run: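 CHO-K1 cells expressing nuclear EA and GR-ED fragments of b-gal; compounds titrated up to 46 uM final, 2 h at 37 C. GR nuclear translocation read as complemented b-gal luminescence after 1 h RT detection.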

[6] = target: Mitogen-activated protein kinase 10 (Mus musculus) (UniProt Q61831); test: JNK3 AlphaScreen Assay (AID 530; active = well fitted curve in either direction with a large enough effect, not every such curve was filed as active;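 also: kinase came from lysate of stimulated human HepG2 cells; signal reports phosphorylation of biotinylated GST-cJun 1-79 at Ser73 with 10 µM ATP; % is scaled to controls: 0 for no effect and ±100 for the full control effect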)
How it was run: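 qHTS format: compounds tested as titrations against IL-1beta/TNF-alpha-activated HepG2 lysate JNK3 with biotin-GST-cJun substrate and 10 uM ATP at room temperature. Loss of anti-phospho-cJun AlphaScreen signal indicates inhibition.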

[7] = target: 3',5'-cyclic-AMP phosphodiesterase 4B (Homo sapiens) (UniProt Q07343); test: qHTS Assay for Inhibitors of PDE-IV (AID 607; active = well fitted activation curve with a large enough effect in the main read-out, with a control signal flat, not every such curve was filed as active; also: % of control where 0% means no effect)
How it was run: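 Cell-based read-out of cAMP via a modified cyclic nucleotide-gated channel and membrane potential dye (535/590 nm) in HEK293 cells expressing PDE4 endogenously. Compounds tested up to 22.9 uM final; 100 uM RO 20-1724 reference.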

[8] = qHTS Assay for Lipid Storage Modulators (AID 1519; calls by dose curve); settings: Drosophila S3 cells, BODIPY lipid droplet/cell ratio, laser cytometry, cells loaded with oleic acid; for activity change, negative = inhibition: at 25.7 µM (top of the series)
How it was run: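 Cells seeded at 5,000 per well were treated with compounds over a concentration series and loaded with oleic acid (400 uM, as added). Lipid droplet fluorescence (488 nm excitation, 500-530 nm channel) was read by laser-scanning cytometry and normalized to 20 uM Triacsin C.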

[9] = target: Ubiquitin carboxyl-terminal hydrolase 1 (Homo sapiens) (UniProt O94782); test: Inhibitors of USP1/UAF1: Pilot qHTS (AID 504865);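 also: rhodamine fluorescence freed from ubiquitin-rhodamine substrate followed over time; top concentration of the series differs between compounds; % is scaled to controls: 0 for no effect and ±100 for the full control effect; nearly all actives have a fitted effect of over 35% in size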
How it was run: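 Enzyme-free wells gave the negative control, while test wells held 1nM USP1/UAF1 preincubated with compound for 15 min at room temperature. Ub-Rho at 150nM final started the reaction, and fluorescence at 480/540 nm was recorded kinetically.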

[10] = target: Luciferin 4-monooxygenase (Photinus pyralis) (UniProt P08659); test: Biochemical firefly luciferase enzyme assay for NPC (AID 624030);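 also: purified P. pyralis luciferase at 10 nM with luciferin and ATP substrate; 0% = DMSO and -100% = full luciferase inhibition by PTC124 control; nearly all actives have a fitted effect of over 70% in size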
How it was run: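 Purified P. pyralis luciferase at 10 nM in 50 mM Tris Acetate (final), luminescence read within 5 minutes of enzyme addition to compounds. Activity normalised to PTC124 versus DMSO; concentration-response curves classed by r2, magnitude and activity.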

[11] = NFAT Signaling Pathway (AID 444; active = well fitted curve in either direction with a large enough effect, not every such curve was filed as active;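 also: carbachol stimulus at about its EC50 of 1 µM final; % is scaled to controls: 0 for no effect and ±100 for the full control effect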); settings: Jurkat NFAT-bla M1, carbachol, beta-lactamase ratio, 5 h; at 17.2 µM (top of the series) unless noted
How it was run: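 Jurkat cells with NFAT-driven β-lactamase reporter and co-expressed M1 receptor, stimulated with carbachol (final 1 uM, ~EC50), compound titration, 5 h at 37 °C. CCF4 loaded 1 h at RT; 460/530 nm ratio gave %activity and AC50.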

[12] = qHTS profiling for inhibitors of Plasmodium falciparum proliferation (AID 504749); also: nearly all actives have a fitted effect of over 60% in size; also: potency is read from the fitted curve at half-maximal effect;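 as to activity, negative = inhibition: 0% = DMSO vehicle and full inhibition = artemisinin control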; settings: P. falciparum in erythrocytes, SYBR Green DNA, 72 h
How it was run: (§1)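 Readout was DNA-dye fluorescence from lysed cultures, ex 485/em 535 nm. Parasitized red cells had grown 72 h with compound; data scaled between 0.29 uM artemisinin and DMSO wells and corrected using vehicle-only plates.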

C2A = test: as above; settings: P. falciparum in erythrocytes, SYBR Green DNA, 72 h; series mostly up to 12.8 µM
How it was run: as §1

CP217 = test: as above; settings: P. falciparum in erythrocytes, SYBR Green DNA, 72 h; series mostly up to 12.8 µM
How it was run: as §1

CP238 = test: as above; settings: P. falciparum in erythrocytes, SYBR Green DNA, 72 h; series mostly up to 12.8 µM
How it was run: as §1

CP250 = test: as above; settings: P. falciparum in erythrocytes, SYBR Green DNA, 72 h; series mostly up to 12.8 µM
How it was run: as §1

FAB9 = test: as above; settings: P. falciparum in erythrocytes, SYBR Green DNA, 72 h; series mostly up to 12.8 µM
How it was run: as §1

JCK = test: as above; settings: P. falciparum in erythrocytes, SYBR Green DNA, 72 h; series mostly up to 12.8 µM
How it was run: as §1

PC49 = test: as above; settings: P. falciparum in erythrocytes, SYBR Green DNA, 72 h; series mostly up to 12.8 µM
How it was run: as §1

SC27B = test: as above; settings: P. falciparum in erythrocytes, SYBR Green DNA, 72 h; series mostly up to 12.8 µM
How it was run: as §1

[13] = measured here: cell count channel max response
[14] = measured here: lipid channel max response
[15] = at 12.8 µM (top of the series), parasite line A
[16] = at 12.8 µM (top of the series), parasite line B

Chain of Cytochrome P450 1A2 (Homo sapiens) (P05177 whole entry, looked up): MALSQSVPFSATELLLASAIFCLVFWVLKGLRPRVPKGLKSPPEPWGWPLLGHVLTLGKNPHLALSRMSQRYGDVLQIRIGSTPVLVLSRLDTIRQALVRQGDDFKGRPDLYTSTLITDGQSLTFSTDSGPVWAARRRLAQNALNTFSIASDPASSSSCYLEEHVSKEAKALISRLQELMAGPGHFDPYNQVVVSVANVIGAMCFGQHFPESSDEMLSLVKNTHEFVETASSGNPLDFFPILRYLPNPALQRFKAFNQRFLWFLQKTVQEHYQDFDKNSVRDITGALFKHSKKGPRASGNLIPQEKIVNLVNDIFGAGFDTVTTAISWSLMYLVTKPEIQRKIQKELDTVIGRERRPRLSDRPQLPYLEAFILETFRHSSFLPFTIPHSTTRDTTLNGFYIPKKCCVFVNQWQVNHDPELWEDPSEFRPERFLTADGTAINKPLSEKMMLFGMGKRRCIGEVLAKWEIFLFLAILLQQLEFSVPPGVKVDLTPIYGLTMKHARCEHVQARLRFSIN
Chain of 3',5'-cyclic-AMP phosphodiesterase 4B (Homo sapiens) (Q07343 whole entry, looked up): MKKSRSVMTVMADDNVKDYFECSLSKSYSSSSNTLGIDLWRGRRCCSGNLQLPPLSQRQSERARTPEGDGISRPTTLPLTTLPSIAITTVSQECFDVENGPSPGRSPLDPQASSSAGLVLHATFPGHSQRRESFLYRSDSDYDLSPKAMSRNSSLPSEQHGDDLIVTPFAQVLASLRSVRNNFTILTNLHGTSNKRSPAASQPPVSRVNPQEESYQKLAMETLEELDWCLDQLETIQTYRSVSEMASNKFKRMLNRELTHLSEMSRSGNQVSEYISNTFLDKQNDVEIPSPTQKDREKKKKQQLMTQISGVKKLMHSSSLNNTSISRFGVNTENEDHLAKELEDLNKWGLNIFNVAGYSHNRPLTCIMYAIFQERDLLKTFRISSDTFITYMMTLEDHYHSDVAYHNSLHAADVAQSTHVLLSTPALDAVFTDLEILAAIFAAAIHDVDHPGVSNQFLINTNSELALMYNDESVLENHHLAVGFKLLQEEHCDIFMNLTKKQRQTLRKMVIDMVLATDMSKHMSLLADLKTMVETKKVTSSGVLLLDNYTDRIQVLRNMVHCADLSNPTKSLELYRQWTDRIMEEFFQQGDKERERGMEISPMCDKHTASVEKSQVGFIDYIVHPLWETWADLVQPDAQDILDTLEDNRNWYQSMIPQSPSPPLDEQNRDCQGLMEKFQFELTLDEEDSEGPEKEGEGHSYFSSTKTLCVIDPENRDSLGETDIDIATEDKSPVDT
Chain of Luciferin 4-monooxygenase (Photinus pyralis) (P08659 whole entry, looked up): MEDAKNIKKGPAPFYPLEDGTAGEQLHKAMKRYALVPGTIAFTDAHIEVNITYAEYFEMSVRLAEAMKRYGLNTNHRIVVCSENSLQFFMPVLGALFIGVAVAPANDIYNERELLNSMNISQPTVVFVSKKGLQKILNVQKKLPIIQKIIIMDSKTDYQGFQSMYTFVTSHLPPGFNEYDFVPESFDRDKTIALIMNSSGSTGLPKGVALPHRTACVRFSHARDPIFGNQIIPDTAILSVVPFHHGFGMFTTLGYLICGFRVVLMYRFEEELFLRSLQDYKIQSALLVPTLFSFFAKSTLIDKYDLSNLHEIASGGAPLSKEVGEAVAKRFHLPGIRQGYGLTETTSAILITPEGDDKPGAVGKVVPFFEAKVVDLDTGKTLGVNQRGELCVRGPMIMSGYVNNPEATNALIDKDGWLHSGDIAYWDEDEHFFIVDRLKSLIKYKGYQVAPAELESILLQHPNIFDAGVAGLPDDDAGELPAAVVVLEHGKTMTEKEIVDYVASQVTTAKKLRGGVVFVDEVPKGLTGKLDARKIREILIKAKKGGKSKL
Chain of Ubiquitin carboxyl-terminal hydrolase 1 (Homo sapiens) (O94782 whole entry, looked up): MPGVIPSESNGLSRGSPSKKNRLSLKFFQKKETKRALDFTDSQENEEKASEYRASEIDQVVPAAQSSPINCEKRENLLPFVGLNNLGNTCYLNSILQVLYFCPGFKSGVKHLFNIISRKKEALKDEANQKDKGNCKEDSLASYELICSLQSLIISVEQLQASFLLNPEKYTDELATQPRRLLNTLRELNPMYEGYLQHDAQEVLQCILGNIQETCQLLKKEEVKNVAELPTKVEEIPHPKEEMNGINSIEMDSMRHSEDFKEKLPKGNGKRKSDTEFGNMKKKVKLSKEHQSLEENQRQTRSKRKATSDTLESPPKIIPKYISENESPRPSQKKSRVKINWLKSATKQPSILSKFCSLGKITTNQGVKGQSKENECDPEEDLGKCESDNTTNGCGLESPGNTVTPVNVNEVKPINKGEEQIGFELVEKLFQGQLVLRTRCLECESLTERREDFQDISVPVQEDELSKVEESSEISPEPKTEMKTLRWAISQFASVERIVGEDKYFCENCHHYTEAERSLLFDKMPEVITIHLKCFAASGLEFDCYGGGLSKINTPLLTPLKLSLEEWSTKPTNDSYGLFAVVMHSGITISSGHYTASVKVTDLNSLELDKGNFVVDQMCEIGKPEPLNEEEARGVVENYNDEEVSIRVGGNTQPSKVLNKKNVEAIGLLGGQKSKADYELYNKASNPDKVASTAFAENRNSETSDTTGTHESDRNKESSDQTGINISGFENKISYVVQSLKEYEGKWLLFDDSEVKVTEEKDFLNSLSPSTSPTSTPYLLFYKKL
Chain of Glucocorticoid receptor (Homo sapiens) (P04150 whole entry, looked up, the tested form may be a part): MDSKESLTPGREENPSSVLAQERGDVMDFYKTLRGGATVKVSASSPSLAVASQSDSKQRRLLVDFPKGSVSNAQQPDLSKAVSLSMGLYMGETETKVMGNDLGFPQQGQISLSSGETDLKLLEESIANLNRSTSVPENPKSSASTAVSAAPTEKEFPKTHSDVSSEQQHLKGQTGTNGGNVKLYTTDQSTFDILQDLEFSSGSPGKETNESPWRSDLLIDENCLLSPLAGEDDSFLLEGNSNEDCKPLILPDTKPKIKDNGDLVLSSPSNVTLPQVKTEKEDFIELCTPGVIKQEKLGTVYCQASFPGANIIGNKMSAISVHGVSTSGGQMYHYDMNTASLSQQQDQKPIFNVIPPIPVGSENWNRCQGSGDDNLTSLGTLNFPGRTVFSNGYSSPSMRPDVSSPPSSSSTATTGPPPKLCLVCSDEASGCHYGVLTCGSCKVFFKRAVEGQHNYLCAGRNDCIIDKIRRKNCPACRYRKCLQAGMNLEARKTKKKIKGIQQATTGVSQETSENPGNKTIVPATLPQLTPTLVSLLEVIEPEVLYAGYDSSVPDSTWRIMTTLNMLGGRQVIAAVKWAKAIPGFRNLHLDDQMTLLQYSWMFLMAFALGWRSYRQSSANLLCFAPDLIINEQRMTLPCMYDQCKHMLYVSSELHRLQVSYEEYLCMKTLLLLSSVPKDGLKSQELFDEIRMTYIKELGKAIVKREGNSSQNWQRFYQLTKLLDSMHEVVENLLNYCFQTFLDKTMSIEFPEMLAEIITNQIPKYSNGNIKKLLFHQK

O=C(O)[C@@H](O)[C@@H](O)[C@@H](O[C@H]1O[C@@H](CO)[C@@H](O)[C@@H](O)[C@@H]1O)[C@@H](O)CO
12.1%: max response [8, 13]
10.3%: max response [8, 14]
inactive: outcome [1] | Potency [2] | outcome [3] | Potency [4] > 20.6 µM | Potency [5] > 20.6 µM | Potency [6] | outcome [7] | activity change, negative = inhibition [8] -0.529% | Potency [9] | Potency [10]

O=C(/C=C\C=C/c1ccc2c(c1)OCO2)N1CCCCC1
active: Potency [2] 3.16 µM
1.28%: max response [8, 14]
-1.9%: max response [8, 13]
inactive: outcome [1] | activity change, negative = inhibition [11] -3.46% | outcome [3] | Potency [6] | activity change, negative = inhibition [8] 2%

CN(C/C=C\c1ccccc1)Cc1cccc2ccccc12
active: Potency [2] 2 µM
-24.2%: max response [8, 13]
-23.6%: max response [8, 14]
inactive: outcome [1] | outcome [3] | Potency [4] > 20.6 µM | Potency [5] > 20.6 µM | Potency [6] | activity change, negative = inhibition [8] -0.644% | Potency [9] | Potency [10] | activity, negative = inhibition ([12]; at 28.7 µM (top of the series), parasite line A) 18.6% | activity, negative = inhibition ([12]; at 28.7 µM (top of the series), parasite line B) 9.39% | Potency (C2A) | Potency (CP217) | Potency (CP238) | Potency (CP250) | Potency (FAB9) | Potency (JCK) | Potency (PC49) | Potency (SC27B)

CN(C)CCO[C@@H](c1ccc(Cl)cc1)c1ccccn1
-21.7%: max response [8, 13]
inactive: outcome [1] | Potency [2] | outcome [3] | Potency [4] > 20.6 µM | Potency [5] > 20.6 µM | Potency [6] | outcome [7] | activity change, negative = inhibition [8] -4.98% | Potency [9]
-26%: max response [8, 14]

CO[C@]1(NC(=O)Cc2cccs2)C(=O)N2C(C(=O)O)=C(COC(N)=O)CS[C@H]21
-2.6%: max response [8, 13]
inactive: outcome [1] | Potency [2] | activity change, negative = inhibition [11] 3.7% | outcome [3] | Potency [6] | outcome [7] | activity change, negative = inhibition [8] 2.57% | Potency [9]
0.943%: max response [8, 14]

O=C(O)[C@@H](O)[C@@H](O)[C@@H](O)[C@@H](O)C(=O)O (tested in a mixture with another compound)
-7.78%: max response [8, 14]
inactive: outcome [1] | Potency [2] | activity change, negative = inhibition [11] -16.6% | outcome [3] | Potency [6] | outcome [7] | activity change, negative = inhibition [8] -0.616% | Potency [10]
-10.9%: max response [8, 13]

CC(=O)N[C@H]1[C@@H](O[C@@H](C)C(=O)O)[C@H](O)[C@H](CO)O[C@@H]1O
4.82%: max response [8, 14]
inactive: outcome [1] | Potency [2] | outcome [3] | Potency [4] > 20.6 µM | Potency [5] > 20.6 µM | outcome [7] | activity change, negative = inhibition [8] -1.67% | Potency [9]
7.96%: max response [8, 13]

CN1CCCN([C@@H](c2ccccc2)c2ccc(Cl)cc2)CC1
inactive: outcome [1] | Potency [2] | outcome [3] | Potency [4] > 20.6 µM | Potency [5] > 20.6 µM | Potency [6] | activity change, negative = inhibition [8] -4.42% | Potency [9]
1.38%: max response [8, 14]
4.14%: max response [8, 13]

CC[C@H](Cc1c(I)cc(I)c(N)c1I)C(=O)O
-5.12%: max response [8, 14]
-5.23%: max response [8, 13]
inactive: outcome [1] | outcome [3] | Potency [4] > 20.6 µM | Potency [5] > 20.6 µM | Potency [6] | activity change, negative = inhibition [8] 0.772% | Potency [9] | Potency [10] | activity, negative = inhibition [12, 15] 7.39% | activity, negative = inhibition [12, 16] 11.4% | Potency (C2A) | Potency (CP217) | Potency (CP238) | Potency (CP250) | Potency (FAB9) | Potency (JCK) | Potency (PC49) | Potency (SC27B)
active: Potency [2] 12.6 µM

C/C(=C(/CCO)SSC[C@@H]1CCCO1)N(C=O)Cc1cnc(C)nc1N
inactive: outcome [1] | Potency [2] | outcome [3] | Potency [4] > 20.6 µM | Potency [5] > 20.6 µM | Potency [6] | outcome [7] | activity change, negative = inhibition [8] -0.641% | Potency [9] | Potency [10]
-21%: max response [8, 13]
-20.8%: max response [8, 14]

Nc1ccccc1S(N)(=O)=O
-21.4%: max response [8, 14]
-21%: max response [8, 13]
inactive: outcome [1] | Potency [2] | outcome [3] | Potency [4] > 20.6 µM | Potency [5] > 20.6 µM | Potency [6] | outcome [7] | activity change, negative = inhibition [8] -3% | Potency [9]

CC(=O)[C@H]1CC[C@@H]2[C@H]3CC=C4C[C@@H](O)CC[C@]4(C)[C@H]3CC[C@]12C
inactive: outcome [1] | Potency [2] | activity change, negative = inhibition [11] 3.47% | outcome [3] | Potency [6] | outcome [7] | activity change, negative = inhibition [8] -2.95%
-15.2%: max response [8, 14]
-11.5%: max response [8, 13]

Clc1ccc(CC[C@H](Cn2ccnc2)Sc2c(Cl)cccc2Cl)cc1
-3.86%: max response [8, 13]
-6.78%: max response [8, 14]
active: Potency [2] 3.98 µM | Potency (CP217) 3.55 µM | Potency (SC27B) 3.98 µM
inactive: outcome [1] | outcome [3] | Potency [5] > 20.6 µM | Potency [6] | activity change, negative = inhibition [8] 3.47% | Potency [10]

CC(C)(C)NC(=O)[C@@H]1CC[C@@H]2[C@@H]3CC[C@@H]4NC(=O)C=C[C@@]4(C)[C@H]3CC[C@]21C
-13.3%: max response [8, 14]
inactive: outcome [1] | activity change, negative = inhibition [11] 3.14% | outcome [3] | Potency [4] > 20.6 µM | Potency [5] > 20.6 µM | Potency [6] | outcome [7] | activity change, negative = inhibition [8] -1.87% | Potency [9] | Potency [10] | activity, negative = inhibition [12, 15] 6.77% | activity, negative = inhibition [12, 16] -2.48% | Potency (C2A) | Potency (CP217) | Potency (CP238) | Potency (CP250) | Potency (FAB9) | Potency (JCK) | Potency (PC49) | Potency (SC27B)
-11.6%: max response [8, 13]

Reference: PubChem BioAssay (NCATS)
